Reference: publication PMC7862700, “An all-to-all approach to the identification of sequence-specific readers for epigenetic DNA modifications on cytosine”

How the values were obtained:
Assay in all cases: DAPPL (digital affinity profiling via proximity ligation, sequencing); 10 mM Tris-HCl pH 7.5, 50 mM NaCl, 1 mM DTT, 4% glycerol, room temperature, 30 min; GST-TFs on glutathione beads, 16-mer random dsDNA library, 0.1% formaldehyde crosslink after washing; high values mean tight binding
FEV = target: T1, FEV (Homo sapiens, UniProt Q99581 1-238); settings: protein: recombinant; tags: N-terminal GST; dsDNA, one strand shown
T1 sequence: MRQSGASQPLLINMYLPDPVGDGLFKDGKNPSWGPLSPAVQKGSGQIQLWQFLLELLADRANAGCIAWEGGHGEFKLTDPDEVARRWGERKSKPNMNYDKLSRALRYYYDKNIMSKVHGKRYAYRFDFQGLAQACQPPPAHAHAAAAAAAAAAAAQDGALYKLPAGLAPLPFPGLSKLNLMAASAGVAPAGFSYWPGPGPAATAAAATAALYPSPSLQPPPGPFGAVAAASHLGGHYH
In short: (§1)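 A tag-only sample was pooled with DNA-barcoded human transcription factors that had been expressed in yeast as GST fusions and captured on glutathione beads. The pools were incubated for 30 min at room temperature with 200 nmole of a random double-stranded 16-mer DNA library in Tris/NaCl/DTT/glycerol buffer, then washed, crosslinked with 0.1% formaldehyde, proximity-ligated (BsaI/T4 ligase, 1 h, 37 °C), PCR-amplified and sequenced on an Illumina NextSeq500. Binding signal is each hexamer's read frequency for a factor divided by its frequency for the tag-only sample.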

ETV5 = ETV5 (Homo sapiens, UniProt P41161 1-510); settings: protein: recombinant; tags: N-terminal GST; dsDNA, one strand shown
In short: as §1

HSF1 = HSF1 (Homo sapiens, UniProt Q00613 1-529); settings: protein: recombinant; tags: N-terminal GST; chain copies: 3; dsDNA, one strand shown
In short: as §1

SPIC = target: T2, SPIC (Homo sapiens, UniProt Q8N5J4 1-248); settings: protein: recombinant; tags: N-terminal GST; dsDNA, one strand shown
T2 sequence: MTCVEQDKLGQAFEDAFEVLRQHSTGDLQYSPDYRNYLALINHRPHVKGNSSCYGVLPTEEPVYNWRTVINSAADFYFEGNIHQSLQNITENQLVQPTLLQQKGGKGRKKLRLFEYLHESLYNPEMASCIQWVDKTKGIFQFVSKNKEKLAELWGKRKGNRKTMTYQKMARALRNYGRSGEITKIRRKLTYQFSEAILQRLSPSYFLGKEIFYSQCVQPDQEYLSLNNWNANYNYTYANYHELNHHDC
In short: as §1

ELF4 = ELF4 (Homo sapiens, UniProt Q99607 1-663); settings: protein: recombinant; tags: N-terminal GST; dsDNA, one strand shown
In short: as §1

ELK4 = target: T3, ELK4 (Homo sapiens, UniProt P28324-2 1-405); settings: protein: recombinant; tags: N-terminal GST; dsDNA, one strand shown
T3 sequence: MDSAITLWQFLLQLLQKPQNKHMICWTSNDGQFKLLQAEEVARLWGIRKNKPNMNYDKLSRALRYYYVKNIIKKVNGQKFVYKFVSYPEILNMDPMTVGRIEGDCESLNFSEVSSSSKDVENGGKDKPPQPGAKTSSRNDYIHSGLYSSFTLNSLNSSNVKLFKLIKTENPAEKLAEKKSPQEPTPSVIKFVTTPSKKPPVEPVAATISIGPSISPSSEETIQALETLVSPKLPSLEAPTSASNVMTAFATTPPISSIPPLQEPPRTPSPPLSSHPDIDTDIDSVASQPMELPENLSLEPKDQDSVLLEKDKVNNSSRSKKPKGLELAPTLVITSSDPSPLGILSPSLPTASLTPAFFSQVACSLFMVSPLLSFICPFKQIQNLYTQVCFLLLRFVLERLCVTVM
In short: as §1

ETV2 = target: T4, ETV2 (Homo sapiens, UniProt O00321 1-342); settings: protein: recombinant; tags: N-terminal GST; dsDNA, one strand shown
T4 sequence: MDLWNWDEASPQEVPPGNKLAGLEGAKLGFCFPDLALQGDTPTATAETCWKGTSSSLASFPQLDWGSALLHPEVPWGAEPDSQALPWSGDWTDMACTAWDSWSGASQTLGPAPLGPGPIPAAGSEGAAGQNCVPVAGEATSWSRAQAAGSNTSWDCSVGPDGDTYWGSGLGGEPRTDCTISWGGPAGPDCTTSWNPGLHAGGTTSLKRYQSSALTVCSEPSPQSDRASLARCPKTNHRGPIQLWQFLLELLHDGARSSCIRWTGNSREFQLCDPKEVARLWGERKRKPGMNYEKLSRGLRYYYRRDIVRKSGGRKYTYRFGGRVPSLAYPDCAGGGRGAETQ
In short: as §1

ELF3 = target: T5, ELF3 (Homo sapiens, UniProt P78545 1-371); settings: protein: recombinant; tags: N-terminal GST; dsDNA, one strand shown
T5 sequence: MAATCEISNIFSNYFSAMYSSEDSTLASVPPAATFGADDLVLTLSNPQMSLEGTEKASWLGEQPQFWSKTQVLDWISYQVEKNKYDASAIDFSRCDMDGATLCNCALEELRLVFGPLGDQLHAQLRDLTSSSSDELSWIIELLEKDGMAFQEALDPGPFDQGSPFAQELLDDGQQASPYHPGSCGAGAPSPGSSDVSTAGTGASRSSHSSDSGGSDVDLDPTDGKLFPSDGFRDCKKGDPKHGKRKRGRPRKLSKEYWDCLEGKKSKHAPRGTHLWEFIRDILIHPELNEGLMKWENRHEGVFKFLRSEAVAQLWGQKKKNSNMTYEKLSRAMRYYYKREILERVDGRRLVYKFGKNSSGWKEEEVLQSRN
In short: as §1

CRX = CRX (Homo sapiens, UniProt O43186 1-299); settings: protein: recombinant; tags: N-terminal GST; dsDNA, one strand shown
In short: as §1

ETV1 = ETV1 (Homo sapiens, UniProt P50549 1-477); settings: protein: recombinant; tags: N-terminal GST; dsDNA, one strand shown
In short: as §1

ELF4, sequence (Q99607 whole entry): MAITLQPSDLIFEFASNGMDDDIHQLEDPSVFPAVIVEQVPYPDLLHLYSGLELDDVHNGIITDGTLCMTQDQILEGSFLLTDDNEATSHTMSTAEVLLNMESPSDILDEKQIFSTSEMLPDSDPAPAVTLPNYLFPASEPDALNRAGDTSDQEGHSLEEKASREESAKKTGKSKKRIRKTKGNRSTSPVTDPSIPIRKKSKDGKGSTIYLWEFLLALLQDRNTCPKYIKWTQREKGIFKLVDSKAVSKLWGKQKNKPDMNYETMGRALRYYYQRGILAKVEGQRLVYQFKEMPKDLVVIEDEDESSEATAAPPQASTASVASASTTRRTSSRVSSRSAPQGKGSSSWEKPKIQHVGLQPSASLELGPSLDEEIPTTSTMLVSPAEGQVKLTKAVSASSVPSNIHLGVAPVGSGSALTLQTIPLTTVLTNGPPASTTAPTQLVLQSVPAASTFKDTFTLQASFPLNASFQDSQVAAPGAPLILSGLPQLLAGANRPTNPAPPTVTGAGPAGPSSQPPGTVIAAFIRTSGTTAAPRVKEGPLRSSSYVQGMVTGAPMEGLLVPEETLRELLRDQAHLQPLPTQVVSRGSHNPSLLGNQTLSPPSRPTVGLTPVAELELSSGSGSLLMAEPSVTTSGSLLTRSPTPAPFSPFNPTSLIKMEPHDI
ETV5, sequence (P41161 whole entry): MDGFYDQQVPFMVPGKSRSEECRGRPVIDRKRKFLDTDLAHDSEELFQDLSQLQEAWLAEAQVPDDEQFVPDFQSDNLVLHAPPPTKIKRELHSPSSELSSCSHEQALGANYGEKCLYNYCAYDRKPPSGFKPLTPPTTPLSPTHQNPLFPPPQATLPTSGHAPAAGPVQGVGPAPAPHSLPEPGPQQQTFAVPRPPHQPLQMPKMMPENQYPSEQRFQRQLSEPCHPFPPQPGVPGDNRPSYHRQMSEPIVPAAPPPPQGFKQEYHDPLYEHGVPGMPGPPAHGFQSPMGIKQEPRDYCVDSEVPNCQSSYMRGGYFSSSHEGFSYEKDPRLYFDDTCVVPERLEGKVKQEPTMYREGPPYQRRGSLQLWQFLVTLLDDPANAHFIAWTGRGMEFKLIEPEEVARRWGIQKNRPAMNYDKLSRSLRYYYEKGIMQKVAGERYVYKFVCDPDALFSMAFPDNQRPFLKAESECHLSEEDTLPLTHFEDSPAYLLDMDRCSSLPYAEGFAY
HSF1, sequence (Q00613 whole entry): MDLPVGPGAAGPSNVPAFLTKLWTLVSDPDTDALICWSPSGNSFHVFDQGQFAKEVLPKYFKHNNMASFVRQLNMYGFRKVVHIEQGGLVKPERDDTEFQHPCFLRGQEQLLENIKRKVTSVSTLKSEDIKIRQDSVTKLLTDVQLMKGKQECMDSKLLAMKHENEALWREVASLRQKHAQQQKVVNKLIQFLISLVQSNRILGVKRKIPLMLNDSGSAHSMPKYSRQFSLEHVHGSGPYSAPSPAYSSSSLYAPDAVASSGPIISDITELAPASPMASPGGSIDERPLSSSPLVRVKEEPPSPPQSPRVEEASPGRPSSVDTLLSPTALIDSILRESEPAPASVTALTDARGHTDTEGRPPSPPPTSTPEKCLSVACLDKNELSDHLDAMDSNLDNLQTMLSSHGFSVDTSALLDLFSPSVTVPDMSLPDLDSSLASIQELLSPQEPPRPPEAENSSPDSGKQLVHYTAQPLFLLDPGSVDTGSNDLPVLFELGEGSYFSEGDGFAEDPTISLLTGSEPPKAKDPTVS
CRX, sequence (O43186 whole entry): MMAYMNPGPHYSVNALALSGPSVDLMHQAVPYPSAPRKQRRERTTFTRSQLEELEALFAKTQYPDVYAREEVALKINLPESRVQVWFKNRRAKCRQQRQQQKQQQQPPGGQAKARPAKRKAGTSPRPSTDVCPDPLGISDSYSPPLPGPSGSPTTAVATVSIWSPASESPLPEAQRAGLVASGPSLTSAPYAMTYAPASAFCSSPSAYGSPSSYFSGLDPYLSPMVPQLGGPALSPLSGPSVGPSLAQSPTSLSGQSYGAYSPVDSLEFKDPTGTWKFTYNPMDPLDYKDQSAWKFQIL
ETV1, sequence (P50549 whole entry): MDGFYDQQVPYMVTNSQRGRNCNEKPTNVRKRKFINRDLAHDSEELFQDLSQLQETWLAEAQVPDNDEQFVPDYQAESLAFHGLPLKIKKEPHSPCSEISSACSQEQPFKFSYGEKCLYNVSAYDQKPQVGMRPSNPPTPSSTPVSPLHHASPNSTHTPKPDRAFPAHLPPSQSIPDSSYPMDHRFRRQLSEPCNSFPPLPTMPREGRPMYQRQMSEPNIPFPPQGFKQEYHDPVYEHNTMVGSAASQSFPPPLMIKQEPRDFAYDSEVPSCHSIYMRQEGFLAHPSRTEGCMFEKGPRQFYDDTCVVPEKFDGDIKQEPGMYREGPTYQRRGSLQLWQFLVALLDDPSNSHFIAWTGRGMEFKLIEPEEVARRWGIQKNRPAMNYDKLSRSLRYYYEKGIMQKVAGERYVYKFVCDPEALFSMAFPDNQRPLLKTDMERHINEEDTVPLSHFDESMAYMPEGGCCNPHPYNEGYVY

## CCGCTA
FEV
  binding signal: 1.33 fold enrichment (6-mer frequency, TF over GST control)
ETV5
  binding signal: 1.23 fold enrichment (6-mer frequency, TF over GST control)
HSF1
  binding signal: 1.17 fold enrichment (6-mer frequency, TF over GST control)
SPIC
  binding signal: 1.44 fold enrichment (6-mer frequency, TF over GST control)
ELF4
  binding signal: 1.33 fold enrichment (6-mer frequency, TF over GST control)
ELK4
  binding signal: 1.3 fold enrichment (6-mer frequency, TF over GST control)
ETV2
  binding signal: 1.37 fold enrichment (6-mer frequency, TF over GST control)
ELF3
  binding signal: 1.38 fold enrichment (6-mer frequency, TF over GST control)
CRX
  binding signal: 1.28 fold enrichment (6-mer frequency, TF over GST control)
ETV1
  binding signal: 1.36 fold enrichment (6-mer frequency, TF over GST control)
